# Measurements published in PubChem BioAssay (NCATS).
# Where “and” joins values, the source holds several entries; their conditions need not be identical. Equal entries are not always repeated. Inconclusive results are not listed. Where a call stands in place of a potency, no number is given. Calls of active or inactive are those of the source. Unless noted, calls come from the whole dose curve; as a rule, active = well fitted curve in the direction sought with a large enough effect; inconclusive = small, poorly fitted or top-dose-only effect, or another doubt; inactive = no such curve, though single readings can be large; an effect the other way counts as inactive or inconclusive.
# Assays:
# [1] = molecular target: Catechol O-methyltransferase (Homo sapiens) (UniProt P21964); assay: Confirmatory Screen for Target Class Profiling of Small Molecule Inhibitors of Methyltransferases (AID 1745852; calls by dose curve; note: potency is the fitted concentration of half-maximal effect); conditions: MTase-Glo luminescence, SAH detection, recombinant enzyme; measured here: COMT max response; stronger effect = lower value
# [2] = molecular target: Guanidinoacetate N-methyltransferase (Homo sapiens) (UniProt Q14353); assay: as above; conditions: MTase-Glo luminescence, SAH detection, recombinant enzyme; activity change, negative = inhibition: at 57.3 µM (top of the series)
# [3] = molecular target: Nicotinamide N-methyltransferase (Homo sapiens) (UniProt P40261); assay: as above; conditions: MTase-Glo luminescence, SAH detection, recombinant enzyme; measured here: NNMT max response; stronger effect = lower value
# [4] = molecular target: Phenylethanolamine N-methyltransferase (Homo sapiens) (UniProt P11086); assay: as above; conditions: MTase-Glo luminescence, SAH detection, recombinant enzyme; measured here: PNMT max response; stronger effect = lower value
# [5] = molecular target: Glutathione peroxidase 1 (Homo sapiens) (UniProt P07203); assay: Primary qHTS Assay for Inhibitors of Recombinant Selenoprotein Glutathione Peroxidase 1 (GPX1) (AID 1845191); conditions: recombinant GPX1, GR-coupled NADPH fluorescence, 15 min; series mostly up to 48.8 µM; note: nearly all actives have a fitted effect of over 65% in size; note: potency is the fitted concentration of half-maximal effect
# Summary of the method: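 GPX1 10 nM, GR 100 nM, GSH 1 mM, NADPH 0.5 mM, CHP 0.5 mM (final). 30-min cpd preincubation, RT. Ex340/Em450 read t=0, t=15 min.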
# [6] = molecular target: Phospholipid hydroperoxide glutathione peroxidase GPX4 (Homo sapiens) (UniProt P36969); assay: Primary qHTS Assay for Inhibitors of Recombinant Selenoprotein Glutathione Peroxidase 4 (GPX4) (AID 1845192); conditions: recombinant GPX4, GR-coupled NADPH fluorescence, 15 min; series mostly up to 50 µM; note: nearly all actives have a fitted effect of over 65% in size; note: potency is the fitted concentration of half-maximal effect
# Summary of the method: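 qHTS, GR-coupled: GPX4 200 nM + cpd 30 min RT → GSH 1 mM, NADPH 0.5 mM, GR 100 nM → CHP 0.5 mM start; fluor 340/450 at t0 and t15 min; no-enzyme wells as control.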
# [7] = molecular target: Metallo-beta-lactamase type 2 (Klebsiella pneumoniae) (UniProt C7C422); assay: qHTS to identify inhibitors of the New Delhi Metallo-beta-lactamase (NDM): assay validation screen against the NCATS LOPAC Collection (AID 1794843); conditions: NDM-1 enzyme, nitrocefin hydrolysis, absorbance 485 nm; series mostly up to 38.4 µM
# Summary of the method: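 Absorbance at 485 nm from nitrocefin turnover (50 uM solution added), read at plateau, gives the read-out. Compounds in DMSO were incubated first with 2 nM final NDM-1 in pH 7.0 HEPES buffer containing 1 uM ZnSO4 and 0.01% Tween20.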
# [8] = molecular target: Rap guanine nucleotide exchange factor 4 (Homo sapiens) (UniProt Q8WZA2); assay: Confirmatory qHTS for antagonist of cAMP-regulated guanine nucleotide exchange factor 4 (EPAC2) (AID 1645885); conditions: EPAC2 Rap1B-BODIPY-GDP exchange fluorescence, biochemical; series mostly up to 114 µM; note: nearly all actives have a fitted effect of over 25% in size; note: potency is the fitted concentration of half-maximal effect
# [9] = molecular target: Luciferin 4-monooxygenase (Photinus pyralis) (UniProt P08659); assay: Primary firefly luciferase (FLuc) qHTS assay for identification of artifact compounds. (AID 1845220); conditions: purified firefly luciferase, luminescence, 5 min; series mostly up to 54.1 µM; note: nearly all actives have a fitted effect of over 60% in size
# Summary of the method: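 Reaction readout was CCD-imaged luminescence, taken 5 min after adding 10 nM purified firefly enzyme to compound-treated wells holding 10 uM luciferin and ATP in pH 7.6 buffer.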
# [10] = Primary fluorescence-based thiol-reactive (MSTI) qHTS assay for identification of artifact compounds. (AID 1845221); conditions: MSTI thiol-reactivity probe, 1 h; series mostly up to 53.8 µM;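 note: thiol-reactive compounds lower the probe fluorescence signal; nearly all actives have a fitted effect of over 65% in size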
# Summary of the method: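 A multi-concentration qHTS design tested compounds against 4 uM MSTI, pH 7.4 phosphate-buffered saline. Plates were protected from light for 1 h at room temperature before imaging fluorescence.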
# [11] = system: Nanoluciferase (engineered Oplophorus gracilirostris luciferase); assay: Primary Nanoluciferase (NLuc) qHTS assay for identification of artifact compounds. (AID 1845222); conditions: NLuc-conditioned medium, Nano-Glo luminescence, 5 min; series mostly up to 54.1 µM;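 note: NLuc secreted into diluted conditioned medium of S16 cells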
# Summary of the method: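 Concentration-response data were obtained by luminescence after 5 min with Nano-Glo substrate at 1:100. The enzyme was diluted S16 NLuc-expressing cell medium, preincubated with compound for 15 min at RT. Curves were fitted with a 4-parameter Hill model.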
# [12] = Viability counterscreen for antagonist of constitutive androstane receptor (CAR) against the NCATS DSHEA and TCM libraries (AID 1794837); conditions: CAR reporter cell line viability counterscreen, qHTS; series mostly up to 40 µM;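 note: compound exposure lasted 24 h before viability reading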
# Summary of the method: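 Cells: HepG2 line carrying CYP2B6 reporter and hCAR, seeded and attached 5 h. Then pin-transferred test substances plus agonist CITCO at 48 uM final; 24 h incubation; fluorogenic viability reagent, 1 h.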
# [13] = Viability counterscreen for agonist of constitutive androstane receptor (CAR) against the NCATS DSHEA and TCM libraries (AID 1794838); conditions: HepG2 cell viability counterscreen, CAR agonist assay, co-treated with 0.75 µM CAR antagonist; series mostly up to 40 µM;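 note: HepG2 cells with CYP2B6 reporter and hCAR plus 0.75 µM PK11195 antagonist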
# Summary of the method: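 Cell health was measured as CellTiter-Fluor signal in HepG2-CYP2B6-hCAR cells treated for 24 h with substances alongside the hCAR antagonist PK11195 (0.75 uM final).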
# [14] = molecular target: Nuclear receptor subfamily 1 group I member 3 (Homo sapiens) (UniProt Q14994); assay: Primary qHTS for agonist of constitutive androstane receptor (CAR) against the NCATS DSHEA and TCM libraries (AID 1794839); conditions: CAR agonist reporter cells, qHTS luminescence, CAR antagonist co-added at 0.75 µM; series mostly up to 40 µM;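 note: HepG2 cells expressing human CAR with a CYP2B6 reporter plus PK11195 antagonist; luciferase reporter luminescence read with ONE-Glo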
# Summary of the method: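 qHTS, agonist mode: HepG2-CYP2B6-hCAR, 2,500 cells/well, 5 h attach; cpds + PK11195 0.75 µM final; 24 h, 37 °C, 5% CO2. Readouts: CellTiter-Fluor (405/540 nm), then ONE-Glo luminescence.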
# [15] = HepG2 viability counterscreen (readout 2: ATP content) against the NCATS DSHEA and TCM libraries (AID 1794840); conditions: ATP content luminescence; series mostly up to 27.3 µM
# Summary of the method: (§1)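 Same wells read twice: first fluorescence from cleaved GF-AFC substrate (25 uM final, 30 min, 37C) for live-cell protease, then CellTiter-Glo luminescence after 30 min at room temperature for ATP. HepG2 cells were exposed ~24 h to substances.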
# [16] = HepG2 viability counterscreen (readout 1: protease activity) against the NCATS DSHEA and TCM libraries (AID 1794841); conditions: qHTS concentration series; series mostly up to 27.3 µM;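 note: cells exposed to compounds for about 24 h before the protease read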
# Summary of the method: as §1
# [17] = NCATS anti-infectives library activity on HEK293 viability as a counter-qHTS vs the C. elegans viability qHTS (AID 1745854); conditions: HEK293 viability counter-screen; series mostly up to 41.8 µM;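 note: HEK293 cells exposed to compounds for 24 hr before the viability read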
# Summary of the method: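 Counter-screen for cytotoxicity: HEK293, 24 hr, 37C, compounds up to 41.7 uM final (a dilution series, 1:5). Readout CellTiter-Glo luminescence, 10 min RT. Digitonin control, 83.3 uM final.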
# Sequence of Rap guanine nucleotide exchange factor 4 (Homo sapiens) (Q8WZA2 whole entry, looked up): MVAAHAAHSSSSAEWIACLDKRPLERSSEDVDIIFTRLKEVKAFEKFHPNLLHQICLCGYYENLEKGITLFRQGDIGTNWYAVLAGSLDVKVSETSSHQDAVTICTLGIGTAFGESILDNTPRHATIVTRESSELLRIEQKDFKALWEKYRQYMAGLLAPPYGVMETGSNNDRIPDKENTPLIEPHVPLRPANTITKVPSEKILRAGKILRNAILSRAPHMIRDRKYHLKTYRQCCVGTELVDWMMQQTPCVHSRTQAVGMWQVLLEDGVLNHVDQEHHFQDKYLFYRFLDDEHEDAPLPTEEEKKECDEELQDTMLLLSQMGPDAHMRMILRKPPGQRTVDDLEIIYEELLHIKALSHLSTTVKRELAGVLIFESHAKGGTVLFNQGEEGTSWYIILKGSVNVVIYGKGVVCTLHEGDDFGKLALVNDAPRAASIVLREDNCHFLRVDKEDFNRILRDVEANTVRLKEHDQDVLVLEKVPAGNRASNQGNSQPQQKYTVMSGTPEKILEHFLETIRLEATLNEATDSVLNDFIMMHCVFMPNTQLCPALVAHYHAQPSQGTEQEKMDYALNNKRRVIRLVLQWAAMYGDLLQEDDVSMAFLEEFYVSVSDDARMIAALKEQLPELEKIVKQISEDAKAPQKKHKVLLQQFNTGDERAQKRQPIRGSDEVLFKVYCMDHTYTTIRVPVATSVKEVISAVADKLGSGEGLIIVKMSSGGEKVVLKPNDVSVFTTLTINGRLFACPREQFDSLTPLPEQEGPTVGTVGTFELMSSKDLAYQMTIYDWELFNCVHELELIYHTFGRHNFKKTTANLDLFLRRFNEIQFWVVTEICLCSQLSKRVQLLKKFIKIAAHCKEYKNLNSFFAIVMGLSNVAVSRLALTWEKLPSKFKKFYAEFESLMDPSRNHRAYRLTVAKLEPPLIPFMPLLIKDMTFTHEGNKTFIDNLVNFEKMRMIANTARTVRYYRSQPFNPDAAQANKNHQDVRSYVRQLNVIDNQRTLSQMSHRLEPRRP
# Sequence of Phenylethanolamine N-methyltransferase (Homo sapiens) (P11086 whole entry, looked up): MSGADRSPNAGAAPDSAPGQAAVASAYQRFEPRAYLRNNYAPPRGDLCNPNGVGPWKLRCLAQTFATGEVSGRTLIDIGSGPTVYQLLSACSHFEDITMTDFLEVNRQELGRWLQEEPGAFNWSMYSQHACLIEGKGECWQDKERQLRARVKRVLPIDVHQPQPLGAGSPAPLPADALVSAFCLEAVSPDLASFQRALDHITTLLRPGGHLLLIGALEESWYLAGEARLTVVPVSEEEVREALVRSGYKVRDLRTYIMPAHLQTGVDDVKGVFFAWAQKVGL
# Sequence of Glutathione peroxidase 1 (Homo sapiens) (P07203 whole entry, looked up): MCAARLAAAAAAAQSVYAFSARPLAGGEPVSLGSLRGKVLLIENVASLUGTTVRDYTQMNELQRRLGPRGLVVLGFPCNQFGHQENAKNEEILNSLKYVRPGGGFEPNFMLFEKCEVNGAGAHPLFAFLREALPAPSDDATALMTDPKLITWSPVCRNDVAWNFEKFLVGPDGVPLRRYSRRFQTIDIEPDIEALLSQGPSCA
# Sequence of Catechol O-methyltransferase (Homo sapiens) (P21964 whole entry, looked up): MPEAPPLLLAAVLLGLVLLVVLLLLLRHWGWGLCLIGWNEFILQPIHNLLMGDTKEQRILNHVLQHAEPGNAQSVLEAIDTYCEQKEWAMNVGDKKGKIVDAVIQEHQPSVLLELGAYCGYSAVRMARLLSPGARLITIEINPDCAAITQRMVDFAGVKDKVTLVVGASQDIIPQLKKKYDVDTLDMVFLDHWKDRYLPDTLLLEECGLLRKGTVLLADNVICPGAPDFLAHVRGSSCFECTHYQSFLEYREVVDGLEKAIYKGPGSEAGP
# Sequence of Nicotinamide N-methyltransferase (Homo sapiens) (P40261 whole entry, looked up): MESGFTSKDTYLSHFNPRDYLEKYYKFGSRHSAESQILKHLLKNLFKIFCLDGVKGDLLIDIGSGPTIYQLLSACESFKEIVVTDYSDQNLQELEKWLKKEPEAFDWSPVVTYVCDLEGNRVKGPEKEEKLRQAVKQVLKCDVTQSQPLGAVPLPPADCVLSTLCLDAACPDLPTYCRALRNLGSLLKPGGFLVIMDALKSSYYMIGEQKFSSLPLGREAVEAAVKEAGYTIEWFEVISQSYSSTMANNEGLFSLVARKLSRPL
# Sequence of Phospholipid hydroperoxide glutathione peroxidase GPX4 (Homo sapiens) (P36969 whole entry, looked up): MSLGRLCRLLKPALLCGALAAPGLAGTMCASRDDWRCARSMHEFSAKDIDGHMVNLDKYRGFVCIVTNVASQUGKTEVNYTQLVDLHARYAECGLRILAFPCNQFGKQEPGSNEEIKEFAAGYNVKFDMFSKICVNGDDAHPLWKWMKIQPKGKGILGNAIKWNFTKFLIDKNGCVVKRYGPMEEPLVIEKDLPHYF
# Sequence of Metallo-beta-lactamase type 2 (Klebsiella pneumoniae) (C7C422 whole entry, looked up): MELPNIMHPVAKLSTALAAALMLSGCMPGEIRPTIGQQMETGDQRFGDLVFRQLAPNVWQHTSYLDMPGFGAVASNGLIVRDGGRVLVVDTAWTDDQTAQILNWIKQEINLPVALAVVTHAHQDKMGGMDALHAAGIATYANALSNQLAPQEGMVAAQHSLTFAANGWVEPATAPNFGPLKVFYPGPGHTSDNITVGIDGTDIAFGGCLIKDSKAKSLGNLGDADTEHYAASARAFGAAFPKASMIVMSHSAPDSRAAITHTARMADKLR
# Sequence of Nuclear receptor subfamily 1 group I member 3 (Homo sapiens) (Q14994 whole entry, looked up): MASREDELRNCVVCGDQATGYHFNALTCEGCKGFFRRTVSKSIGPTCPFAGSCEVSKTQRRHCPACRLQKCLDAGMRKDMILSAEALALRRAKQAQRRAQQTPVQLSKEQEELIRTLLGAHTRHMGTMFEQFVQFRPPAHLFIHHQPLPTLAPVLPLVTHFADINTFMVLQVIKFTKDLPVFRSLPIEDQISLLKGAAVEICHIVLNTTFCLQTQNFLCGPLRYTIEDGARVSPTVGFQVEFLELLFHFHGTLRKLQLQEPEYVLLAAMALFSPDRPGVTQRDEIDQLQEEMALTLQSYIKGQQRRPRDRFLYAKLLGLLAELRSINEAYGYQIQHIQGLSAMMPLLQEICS
structure (smiles),measurement,setting,value
N.N.N.N.N.N.N.N.N.N.N.N.N.N.O.O.[Ru+4].[Ru+5].[Ru+5],activity,[1],-14.7%
same,Potency,[2],30.6 µM (active)
same,activity,[3],-45.3%
same,activity,[4],-7.59%
same,Potency,[5],inactive
same,Potency,[6],inactive
Oc1ccccc1O,activity,[1],160%
same,"activity change, negative = inhibition",[2],-2.32%
same,activity,[3],-3.91%
same,activity,[4],8.37%
same,Potency,[5],inactive
same,Potency,[6],inactive
O=C(O)CNC(=O)C(CS)Cc1ccccc1 (centres undefined),activity,[1],9.44%
same,"activity change, negative = inhibition",[2],4.59%
same,activity,[3],2.86%
same,activity,[4],8.57%
same,Potency,[5],inactive
same,Potency,[6],inactive
CCOC(=O)N1CCN(/[N+]([O-])=N/Oc2ccc([N+](=O)[O-])cc2[N+](=O)[O-])CC1,activity,[1],-99.7%
same,"activity change, negative = inhibition",[2],-4.08%
same,activity,[3],-19%
same,activity,[4],-3.94%
same,Potency,[7],inactive
same,Potency,[5],inactive
same,Potency,[6],inactive
Nc1cc(-c2ccncc2)c[nH]c1=O,Potency,[8],inactive
same,Potency,[5],inactive
same,Potency,[6],inactive
CCN(CC)CCCCNc1ncc2cc(-c3c(Cl)cccc3Cl)c(NC(=O)NC(C)(C)C)nc2n1,activity,[1],-7.59% and -2.1%
same,"activity change, negative = inhibition",[2],0.993% and 9.36%
same,activity,[3],-17.4% and -14.9%
same,activity,[4],-6.92% and -0.98%
same,Potency,[7],inactive
same,Potency,[5],20.2 µM (active)
same,Potency,[6],7.18 µM (active)
same,Potency,[9],inactive
same,outcome,[10],inactive
same,Potency,[11],inactive
CC(C)(C=O)Cc1cc(C(C)(C)C)c(O)c(C(C)(C)C)c1,activity,[1],2.63%
same,"activity change, negative = inhibition",[2],1.77%
same,activity,[3],-8.99%
same,activity,[4],-4.11%
same,Potency,[7],inactive
same,Potency,[5],inactive
same,Potency,[6],inactive
COc1ccccc1CNCCCCCCNCCCCCCCCNCCCCCCNCc1ccccc1OC,activity,[1],5.14%
same,Potency,[2],0.153 µM (active)
same,activity,[3],-17.7%
same,activity,[4],2.9%
same,Potency,[7],inactive
same,Potency,[5],inactive
same,Potency,[6],inactive
Fc1ccc(C(OCCCc2cnc[nH]2)c2ccc(F)cc2)cc1,activity,[1],0.59%
same,"activity change, negative = inhibition",[2],7.35%
same,activity,[3],-23.2%
same,activity,[4],-0.346%
same,Potency,[7],inactive
same,Potency,[5],inactive
same,Potency,[6],inactive
CN1CCc2cccc3c2C1Cc1ccc(O)c(O)c1-3 (centres undefined),activity,[1],5.12%
same,"activity change, negative = inhibition",[2],3.98%
same,activity,[3],0.623%
same,activity,[4],3.44%
same,Potency,[7],inactive
same,Potency,[5],inactive
same,Potency,[6],inactive
C#CCN1C(C)=C(C(=O)OC)C(c2cccc([N+](=O)[O-])c2)C(C(=O)OCC)=C1C (centres undefined),Potency,[8],6.98 µM (active)
O=C(O)c1cc(O)c(O)c(O)c1,outcome,[12],inactive
same,outcome,[13],inactive
same,outcome,[14],inactive
same,outcome,[15],inactive
same,outcome,[16],inactive
same,Potency,[6],inactive
COc1ccc(C(=O)/C(Cc2cc(OC)c(OC)c(OC)c2)=C(\C(=O)O)c2ccc3c(c2)OCO3)cc1,Potency,[7],inactive
same,Potency,[5],inactive
same,Potency,[6],inactive
O=c1[nH]c2cc(C(F)(F)F)ccc2n1-c1cc(C(F)(F)F)ccc1O,Potency,[7],inactive
same,Potency,[5],inactive
same,Potency,[6],inactive
Nc1nc(SCc2ccc([N+](=O)[O-])cc2)c2ncn([C@@H]3O[C@H](CO)[C@@H](O)[C@H]3O)c2n1,Potency,[7],inactive
same,Potency,[5],inactive
same,Potency,[6],inactive
CC(C(=O)O)c1ccc(C(=O)c2cccs2)cc1 (centres undefined),outcome,[17],inactive
same,Potency,[5],inactive
same,Potency,[6],inactive
O=S(=O)(c1cccc2c(I)cccc12)N1CCCNCC1,Potency,[7],inactive
same,Potency,[5],inactive
same,Potency,[6],inactive
COc1cc(C(O)CO)ccc1OS(=O)(=O)O (centres undefined),Potency,[7],inactive
same,Potency,[5],inactive
same,Potency,[6],inactive
Nc1nc(Cl)nc2c1ncn2[C@@H]1O[C@H](COP(=O)(O)OP(=O)(O)OP(=O)(O)O)[C@@H](O)[C@H]1O,Potency,[7],inactive
same,Potency,[5],inactive
same,Potency,[6],inactive
CC[C@@H](C)[C@H]1O[C@]2(CC[C@H]1C)C[C@@H]1C[C@@H](CC=C(C)[C@@H](O[C@H]3C[C@H](OC)[C@@H](O[C@H]4C[C@H](OC)[C@@H](O)[C@H](C)O4)[C@H](C)O3)[C@@H](C)C=CC=C3CO[C@@H]4[C@H](O)C(C)=C[C@@H](C(=O)O1)[C@]34O)O2,Potency,[7],inactive
same,Potency,[5],inactive
same,Potency,[6],inactive
NCCCCCCCCCCN,Potency,[7],inactive
same,Potency,[5],inactive
same,Potency,[6],inactive
N=c1ccn2c(n1)O[C@H]1[C@H](O)[C@@H](CO)O[C@H]12,outcome,[17],inactive
same,Potency,[7],inactive
same,Potency,[5],inactive
same,Potency,[6],inactive
OC[C@H]1O[C@@H](n2cnc3c(NC4CCCC4)ncnc32)[C@H](O)[C@@H]1O,Potency,[7],inactive
same,Potency,[5],inactive
same,Potency,[6],inactive
CNc1ncnc2c1ncn2[C@@H]1O[C@H](CO)[C@@H](O)[C@H]1O,outcome,[17],inactive
same,Potency,[7],inactive
same,Potency,[5],inactive
same,Potency,[6],inactive
COc1cc2c(CCNC(C)=O)c[nH]c2cc1Cl,Potency,[7],inactive
same,Potency,[5],inactive
same,Potency,[6],inactive
CN1[C@@H](CC(=O)c2ccccc2)CCC[C@H]1C[C@H](O)c1ccccc1,Potency,[7],inactive
same,Potency,[5],inactive
same,Potency,[6],inactive
CC1OC1P(=O)(O)O (centres undefined),Potency,[7],inactive
same,Potency,[5],inactive
same,Potency,[6],inactive
COC(=O)C1=C(C)NC(C)=C(C(=O)OC)C1c1cccc(NC(=O)NCCCN2CCC(c3cccc(OC)c3)CC2)c1,activity,[1],-1.21% and -6.68%
same,"activity change, negative = inhibition",[2],0% and 10.5%
same,activity,[3],-24.5% and -25.9%
same,activity,[4],0.516% and -5.06%
same,Potency,[5],inactive
same,Potency,[6],inactive
same,Potency,[9],inactive
same,outcome,[10],inactive
same,Potency,[11],inactive
